SMN2 splice enh: SMN2 splice variant enhancement; HEK293 SMN2-luciferase splicing reporter, luminescence, 30-36 h; Potency, µM (titrated, usually from 46.1 µM), for the others: at the top dose activity change, positive = activation, usual class: activators; 2.8% of 210,000 active; further: % of control where 0% means no effect; nearly all actives have a fitted effect of over 55% in size
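qHTS luciferase splicing reporter: luminescence rises when SMN2 exon 7 is included in transfected HEK293 cells. Compound exposure lasted 30-36 h at 37C, with 4.5 mM final sodium butyrate as control, followed by a ONE-Glo read.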
NPC1 promoter act: activators of NPC1 promoter; Huh7 NPC1 promoter luciferase reporter, 24 h; Potency, µM (top dose mostly 9.22 µM), for the others: top-dose activation, hits mostly activators; 2.4% of 320,000 active; further: % of control where 0% means no effect; nearly all actives have a fitted effect of over 60% in size
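Stably transfected Huh7 (NPC1 promoter→luciferase), 1500 cells/well in Opti-MEM + 10% FBS, 2 h settle, then compound 24 h at 37 °C. Luminescence after 10 min with Amplite reagent.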
FLuc counter: inhibits or activates purified firefly luciferase, miR-21 counter-screen | purified FLuc, Km substrates, luminescence inhibition | P08659 | 6.9% of 360,000 active | AID 588342 | Potency, µM (titrated, usually from 57.5 µM), without a hit: at the highest dose activity change, negative = inhibition, usual class: inhibitors;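 further: plate controls were vehicle for no effect and reference inhibitor for full effect; nearly all actives have a fitted effect of over 55% in size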
Target sequence (P08659 whole entry, looked up): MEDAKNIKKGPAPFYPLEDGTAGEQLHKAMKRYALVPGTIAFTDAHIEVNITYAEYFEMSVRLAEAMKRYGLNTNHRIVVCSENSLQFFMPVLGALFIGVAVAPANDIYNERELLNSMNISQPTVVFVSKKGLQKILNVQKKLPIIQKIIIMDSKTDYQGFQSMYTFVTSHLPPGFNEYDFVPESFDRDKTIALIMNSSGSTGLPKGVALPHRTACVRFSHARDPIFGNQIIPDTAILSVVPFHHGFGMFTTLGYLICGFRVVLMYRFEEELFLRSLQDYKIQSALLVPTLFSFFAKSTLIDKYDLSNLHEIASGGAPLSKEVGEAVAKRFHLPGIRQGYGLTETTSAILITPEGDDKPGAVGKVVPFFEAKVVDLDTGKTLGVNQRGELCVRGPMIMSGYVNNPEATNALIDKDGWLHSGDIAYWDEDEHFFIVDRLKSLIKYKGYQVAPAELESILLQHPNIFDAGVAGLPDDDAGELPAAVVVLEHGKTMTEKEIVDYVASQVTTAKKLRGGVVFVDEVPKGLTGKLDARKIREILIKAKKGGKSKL
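Purified P. pyralis luciferase (10nM final) with 10uM D-luciferin and 10uM ATP (Km levels) in 50mM Tris acetate pH 7.5, 10mM Mg acetate, 0.01% Tween-20, 0.05% BSA; qHTS 6-point titration, ~60 µM downward; luminescence read.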
Rab9 promoter act: Rab9 promoter activation. Huh7 Rab9 promoter-luciferase reporter, luminescence, 24 h. Potency, µM (top dose mostly 9.22 µM), for inactives: at the highest dose activation, negative = inhibition, actives largely listed as activators. 2.8% of 320,000 active. AID 485297; further: % of control where 0% means no effect; nearly all actives have a fitted effect of over 60% in size
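Luminescence from Amplite-detected luciferase (10 minutes, ambient) reports Rab9 promoter activation. Before that, stable Rab9-luciferase Huh7 cells (1500/well, reduced-serum OP-MEM I plus 10% FBS) were exposed to compound for 24 hours at 37C.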
ELG1 DNA repair: inhibitors of ELG1-dependent DNA repair in HEK293T cells | HEK293T ELG1-luciferase reporter, luminescence, 16 h; DNA damage induced by 5-fluorouridine | Potency, µM (doses to about 46.1 µM), inactives show at the highest dose activity change, negative = inhibition, actives largely listed as inhibitors | AID 504467 | 2.3% of 330,000 active; further: on the % scale 0 is the no-effect control and ±100 the full control effect; nearly all actives have a fitted effect of over 55% in size
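In this reporter screen, reduction of luminescence relative to DMSO vehicle indicated activity. Compounds and 5-fluorouridine were added together to 2,000 cells per well, incubated for 16 hr at 37 °C, then developed with ONE-Glo.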
ELG1 genotoxic: inducers of genotoxicity in HEK293T ELG1-luciferase cells; Potency, µM (titrated, usually from 46 µM), without a hit: at the top dose activity change, positive = activation, hits mostly activators; HEK293T ELG1-luciferase reporter, luminescence, 16 h; 1.3% of 330,000 active; further: % of control where 0% means no effect; nearly all actives have a fitted effect of over 60% in size
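Reporter readout depends on ELG1 protein level, which increases with genetic stress. After 16 hr compound exposure at 37 °C, luciferase activity was quantified using ONE-Glo.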
The depositor's hits bear a star; u = inconclusive; x = no result given; ! = a repeat was not active; [ ] = another dose, or the depositor's remark. In the library only some 9.4% were active in any assay of this set; here they are far more common. The call rests on the fitted dose curve; in most records, active means well fitted curve in the direction sought with a large enough effect; inconclusive means small, poorly fitted or top-dose-only effect, or another doubt; inactive means no such curve, though single readings can be large; an effect the other way counts as inactive or inconclusive. Potency means the concentration at half of the fitted maximal effect.

SMILES	SMN2 splice enh	NPC1 promoter act	FLuc counter	Rab9 promoter act	ELG1 DNA repair	ELG1 genotoxic
O=C1C[C@H]2[C@H](CO)[C@@H](OC(=O)c3ccc(-c4ccccc4)cc3)C[C@H]2O1	x	u	5.4µM*	u	u	16%
COc1ccc(C(=O)Nc2ccc3c(c2)OCCO3)cc1	1.8µM*	0.45µM*	0.85µM*	0.71µM*	u	u
COc1ccc(C(=O)N2C(=S)NC(=O)/C2=C\c2ccc(C)cc2)cc1	24%	3%	u	-3%	24%	0%
Cc1cccc(C(=O)Oc2ccc(/C=N/NC(=O)c3cc(O)cc(O)c3)cc2)c1	x	-1%	u	4%	9%	7%
Cc1c(CC(=O)N2CCC(C(=O)O)CC2)c(=O)oc2cc3c(cc12)CCC1(CCCCC1)O3	x	-3%	12µM*	3%	18%	8%
O=C(NNC(=S)NC1CCCCC1)c1ccc(Cl)s1	13µM*	27%	u	u	0%	-2%
CCN1CCN(c2oc(-c3ccc(COc4ccc(C)cc4)o3)nc2C#N)CC1	x	x	-4%	x	x	x
CCCCC(=O)OCC(=O)Nc1ccc(OC(F)F)cc1	-16%	0%	u	8%	-4%	1%
Cn1c(SCC(=O)Nc2ccc3nc(SCC(=O)N4CCCC4)sc3c2)nnc1-c1ccccc1	-32%	0%	-14%	-6%	21µM*	-3%
NC(=O)c1ccccc1N/C=C/C(=O)c1ccc(Cl)cc1	8.9µM*	0.4µM*	0.24µM*	0.4µM*	u	u
CCOc1ccc(/C=N/NC(=O)c2ccccc2O)cc1CN1CC2CC(C1)c1cccc(=O)n1C2 (centres undefined)	x	8%	u	0%	11%	6%
O=C1CN(C(=O)c2ccccc2)C(c2ccccc2)c2cc(F)ccc2N1 (centres undefined)	x	-1%	-1%	0%	13%	0%
N#Cc1ccccc1Sc1ccccc1C(=O)OCC(N)=O	16%	-4%	1%	-2%	5%	1%
COc1cccc(C(=O)Nc2ccc3nc(SCCOc4ccccc4)sc3c2)c1	x	x	-1%	x	x	x
COc1ccc(N2CCN(S(=O)(=O)c3cc(-c4cc(C)no4)ccc3C(C)C)CC2)cc1	x	-12%	4%	-7%	7.3µM*	-9%
O=C(C1=C[C@@H](c2ccc3c(c2)OCO3)C[C@@H](OCCCCO)O1)N1CCN(Cc2ccc3c(c2)OCO3)CC1	x	-2%	6%	-6%	0%	-9%
COc1ccc(C2Nc3ccccc3C(=O)N2c2ccc(C)cc2)cc1Cn1cc([N+](=O)[O-])cn1 (centres undefined)	20µM*	4µM*	u	4µM*	u	12%
O=C1CCC(C(=O)Nc2cccc3ccccc23)N1 (centres undefined)	7.9µM*	-2%	3%	-2%	-5%	3%
CCC(C)n1c(S(=O)(=O)O)nc2ccccc21 (centres undefined)	3%	3%	0%	9%	29%	1%
c1cncc(-c2nc(-c3ccc4c(c3)OCO4)cs2)c1	x	2.8µM*	4.8µM*	1.6µM*	u	u
CC(=O)Nc1ccc(N2CCN(C(=O)c3cccs3)CC2)cc1	-14%	0%	1%	-2%	8%	1%
CCCCOC(=O)c1ccc(NC(=O)CSc2nc3c(c(=O)[nH]2)CCC3)cc1	x	x	8%	x	x	x
C=C/C1=C/Cc2ccccc2[C@H](C[N+](=O)[O-])C(C(C)=O)(C(=O)OC)C1 (some centres undefined)	-11%	x	x	x	x	x
CCN(C(=O)COC(=O)c1cc(-c2ccc3cc(OC)ccc3c2)nc2ccccc12)C1CCS(=O)(=O)C1 (centres undefined)	u	0.89µM*	0.85µM*	0.35µM*	u	12%
COc1cccc(N2C(=NC(=O)C3CCCO3)SC3CS(=O)(=O)CC32)c1 (centres undefined)	x	-19%	-1%	-6%	0%	-3%
SMILES	SMN2 splice enh	NPC1 promoter act	FLuc counter	Rab9 promoter act	ELG1 DNA repair	ELG1 genotoxic
CC(C)n1cnc2c(Nc3ccc(C(=O)O)cc3)nc(Cl)nc21	x	u	12µM*	18%	u	u
O=C(CSCc1ccc(Cl)cc1)Nc1ccc2c(c1)OCCO2	-15%	19%	24µM*	10%	u	13%
CC(=O)Nc1nnc(-c2ccc3c(c2)CCCC3)o1	u	u	12µM*	4µM*	u	u
CCOc1ccccc1NS(=O)(=O)c1c(C)noc1C	28%	3%	-3%	2%	u	23µM*
O=S(=O)(Nc1ccc2nc(N3CCOCC3)sc2c1)c1ccc(Cl)cc1	x	9%	-23%	16%	u	-2%
Cc1nc(CC(=O)Nc2cccc(C)c2C)cs1	4%	x	-4%	x	x	x
C=C1C=C(C(F)F)n2ncc(C(=O)Nc3ccc(C(C)CC)cc3)c2N1 (centres undefined)	x	x	0%	x	x	x
CC1C/C(=C/c2ccncc2)C(=O)/C(=C/c2ccncc2)C1 (centres undefined)	x	-42%	-11%	-36%	21µM*	-22%
COc1ccc(Cl)cc1NC(=O)NCCc1c(C)nn(C)c1C	x	x	-2%	x	x	x
COc1ccccc1NC(=O)c1ccccc1NC(=O)c1ccccn1	x	-1%	-11%	0%	-15%	-3%
Cc1ccccc1C(=O)NCCSc1ccccc1	13µM*	3.5µM*	9.5µM*	2.8µM*	u	7.3µM*
CCc1ccc(C(=O)NCc2cccs2)s1	u	23%	0%[2.3 µM]	u	u	u
Cc1ccccc1CCNC(=O)c1ccc2c(c1)nc1n2CCOC1	x	x	6µM*	x	x	x
COc1ccc(N2CCN(S(=O)(=O)CCNC(=O)COc3ccccc3F)CC2)cc1	x	x	2%	x	x	x
CCc1ccccc1N(c1nc(-c2ccc(OC)c(OC)c2)no1)c1nc(-c2ccc(OC)c(OC)c2)no1	-8%	x	-2%	x	x	x
c1c[nH]cn1	-6%	x	x	x	x	x
COC(=O)/C=C1/S/C(=N/NC(=O)c2ccccc2OC)NC1=O	x	-18%	-14%	2%	u	6%
N/C(=N\OC(=O)c1cccc2ccccc12)c1cccnc1	x	20%	12µM*	28%	u	u
COc1cccc([C@@H]2Oc3ccc(Br)cc3[C@H](O)[C@H]2O)c1	-19%	x	x	x	x	x
Cc1cc(C)nc(Nc2n[nH]c(-c3ccc(N)cc3)n2)n1	u	1.6µM*	9.5µM*	3.5µM*	u	7.3µM*
